Data taken from ChEMBL document CHEMBL1961873, “Compounds: GSK PKIS; Assays: Nanosyn kinase panel” (2012).

biological target: T1, Dual specificity protein kinase TTK (Homo sapiens) (UniProt P33981); conditions: at 0.1 µM
T1 sequence (whole entry): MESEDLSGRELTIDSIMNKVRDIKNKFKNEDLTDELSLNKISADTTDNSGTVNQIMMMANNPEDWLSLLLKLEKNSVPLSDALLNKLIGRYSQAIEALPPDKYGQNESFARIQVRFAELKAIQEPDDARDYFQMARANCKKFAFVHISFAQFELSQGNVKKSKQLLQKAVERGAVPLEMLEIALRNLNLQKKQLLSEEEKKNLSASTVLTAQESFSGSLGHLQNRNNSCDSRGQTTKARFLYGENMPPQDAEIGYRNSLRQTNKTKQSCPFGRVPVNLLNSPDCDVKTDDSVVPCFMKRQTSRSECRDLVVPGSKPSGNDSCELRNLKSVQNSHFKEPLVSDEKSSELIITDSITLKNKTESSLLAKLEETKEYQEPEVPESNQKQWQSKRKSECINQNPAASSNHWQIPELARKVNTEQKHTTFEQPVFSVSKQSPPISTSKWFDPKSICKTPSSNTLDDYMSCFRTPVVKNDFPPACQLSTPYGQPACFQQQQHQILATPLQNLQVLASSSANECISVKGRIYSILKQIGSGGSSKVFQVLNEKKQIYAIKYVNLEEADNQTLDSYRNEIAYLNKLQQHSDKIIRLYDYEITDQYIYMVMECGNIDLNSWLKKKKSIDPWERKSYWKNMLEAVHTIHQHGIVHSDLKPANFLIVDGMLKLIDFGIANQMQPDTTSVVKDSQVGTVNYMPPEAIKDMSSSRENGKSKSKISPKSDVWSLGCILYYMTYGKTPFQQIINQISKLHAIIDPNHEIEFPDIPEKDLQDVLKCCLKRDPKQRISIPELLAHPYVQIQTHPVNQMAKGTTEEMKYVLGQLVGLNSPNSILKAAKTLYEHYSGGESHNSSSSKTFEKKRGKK

| Compound | inhibition [%] |
| --- | --- |
| CC(=O)Nc1cccc(C#Cc2cncnc2Nc2ccc(OCc3cccc(F)c3)c(Cl)c2)n1 | -1.68 |
| O=C1NC(=O)C(c2ccccc2Cl)=C1Nc1cccc(O)c1 | 2.7 |
| COc1ccc2cc(-c3c(-c4ccncc4)nc(-c4ccc([S+](C)[O-])cc4)n3C)ccc2c1 (stereo not drawn) | 4.12 |
| NS(=O)(=O)c1ccc(N/N=C2\C(=O)Nc3ccc(C(=O)NCCc4c[nH]cn4)cc32)cc1 | 37.9 |
| CCCN1CCC=C(c2ccc(Nc3nc(Nc4ccccc4C(N)=O)c4cc[nH]c4n3)c(C)c2)C1 | 70.8 |
| CCn1c(-c2nonc2N)nc2cnc(Oc3cccc(NC(=O)c4ccc(OCCN5CCOCC5)cc4)c3)cc21 | 10.3 |
| CC1=C(C(=O)Nc2ccc3[nH]ncc3c2)C(c2ccc3ccccc3c2)CC(=O)N1 (stereo not drawn) | 5.26 |
| COc1cc(C)c(NC(=O)CN(C)C)cc1Nc1nc(Nc2cccc(F)c2C(N)=O)c2cc[nH]c2n1 | 24.2 |
| CN1CCC(C(=O)Nc2n[nH]c3nnc(-c4ccccc4)cc23)CC1 | 12.6 |
| CCN1CCC(CC(=O)Nc2n[nH]c3nc(-c4cccs4)c(Br)cc23)CC1 | -6.26 |
| Nc1nc(-c2ccccn2)c(-c2ccc3ncccc3n2)s1 | 4.02 |
| [O-][S+]1CCN(Cc2ccc(-c3ccc4ncnc(Nc5ccc(OCc6ccccc6)c(F)c5)c4c3)o2)CC1 | 5.89 |
| N#Cc1c(NC(=O)c2cccc3ccccc23)sc2c1CCCC2 | 11.9 |
| COC(=O)Nc1nc2cc(Oc3cccc(NC(=O)Nc4cc(C(F)(F)F)ccc4F)c3)ccc2[nH]1 | 0.37 |
| O=C1NC(=O)C(c2ccc(Cl)cc2)=C1Nc1ccc(Cl)c(C(=O)O)c1 | -4.32 |
| COc1cc2ncn(-c3cc(OCc4ccccc4C(F)(F)F)c(C(N)=O)s3)c2cc1OC | 7.82 |
| Nc1ncnc2occ(-c3ccc(NC(=O)Nc4cccc(C(F)(F)F)c4)cc3)c12 | 7.86 |

| Compound | inhibition [%] |
| --- | --- |
| CNC(=O)c1cncc(/C=C/c2c(Cl)cccc2Cl)c1 | 17 |
| COc1ccc(-c2ccncc2)cc1C(N)=O | 5.37 |
| NCc1ccc(-c2nc(-c3ccc(Cl)c(O)c3)c(-c3ccncc3)[nH]2)cc1 | 2.08 |
| Fc1cccc(COc2ccc(Nc3ncnc4cc(-c5ccc[nH]5)sc34)cc2Cl)c1 | 9.76 |
| Cc1ccc(NC(=O)c2ccnc(N3CCCC3)c2)cc1-c1ccc(C(=O)NCC2CC2)cc1 | 15.4 |
| Cc1cc(O)cc(C)c1/C=C/c1cncc(-c2nn[nH]n2)c1 | 7.11 |
| COc1ccccc1Nc1ncc(-c2ccccc2)o1 | 10.2 |
| CS(=O)(=O)CCNCc1ccc(-c2ccc3ncnc(Nc4ccc(OCc5ccccc5)c(Cl)c4)c3c2)o1 | 4.06 |
| CS(=O)(=O)Nc1ccc(N/C=C2\C(=O)Nc3ccccc32)cc1 | -2.98 |
| COc1cc2ncn(-c3cc(O[C@@H](C)c4ccccc4Cl)c(C(N)=O)s3)c2cc1OC | 6.36 |
| COc1cc2ncn(-c3cc(O[C@H](C)c4ccccc4Cl)c(C(N)=O)s3)c2cc1OC | 9.01 |
| NC(=O)c1ccc(-c2nc(-c3ccccn3)c(-c3ccc4c(c3)OCO4)[nH]2)cc1 | 6.47 |
| O=C1Nc2ccc(C(=O)c3ccco3)cc2C1=Cc1cc(Cl)c(O)c(Cl)c1 | 10.9 |
| COC(=O)Nc1nc2cc(Oc3ccc(NC(=O)Nc4cccc(C(=O)O)c4)cc3)ccc2[nH]1 | 1.59 |
| COc1cc(C=NNc2ncnc3c2cnn3-c2ccccc2)ccc1O | 3.02 |
| COc1ccc(COc2ccc(Cc3cnc(N)nc3N)cc2OC)cc1 | -2.66 |
| NS(=O)(=O)c1cccc(-c2ccc3c(NC(=O)C4CC4)n[nH]c3c2)c1 | -4.5 |

system: T2, Receptor-type tyrosine-protein kinase FLT3 (Homo sapiens), P36888 [D835Y]; conditions: at 1 µM
T2 sequence (whole entry): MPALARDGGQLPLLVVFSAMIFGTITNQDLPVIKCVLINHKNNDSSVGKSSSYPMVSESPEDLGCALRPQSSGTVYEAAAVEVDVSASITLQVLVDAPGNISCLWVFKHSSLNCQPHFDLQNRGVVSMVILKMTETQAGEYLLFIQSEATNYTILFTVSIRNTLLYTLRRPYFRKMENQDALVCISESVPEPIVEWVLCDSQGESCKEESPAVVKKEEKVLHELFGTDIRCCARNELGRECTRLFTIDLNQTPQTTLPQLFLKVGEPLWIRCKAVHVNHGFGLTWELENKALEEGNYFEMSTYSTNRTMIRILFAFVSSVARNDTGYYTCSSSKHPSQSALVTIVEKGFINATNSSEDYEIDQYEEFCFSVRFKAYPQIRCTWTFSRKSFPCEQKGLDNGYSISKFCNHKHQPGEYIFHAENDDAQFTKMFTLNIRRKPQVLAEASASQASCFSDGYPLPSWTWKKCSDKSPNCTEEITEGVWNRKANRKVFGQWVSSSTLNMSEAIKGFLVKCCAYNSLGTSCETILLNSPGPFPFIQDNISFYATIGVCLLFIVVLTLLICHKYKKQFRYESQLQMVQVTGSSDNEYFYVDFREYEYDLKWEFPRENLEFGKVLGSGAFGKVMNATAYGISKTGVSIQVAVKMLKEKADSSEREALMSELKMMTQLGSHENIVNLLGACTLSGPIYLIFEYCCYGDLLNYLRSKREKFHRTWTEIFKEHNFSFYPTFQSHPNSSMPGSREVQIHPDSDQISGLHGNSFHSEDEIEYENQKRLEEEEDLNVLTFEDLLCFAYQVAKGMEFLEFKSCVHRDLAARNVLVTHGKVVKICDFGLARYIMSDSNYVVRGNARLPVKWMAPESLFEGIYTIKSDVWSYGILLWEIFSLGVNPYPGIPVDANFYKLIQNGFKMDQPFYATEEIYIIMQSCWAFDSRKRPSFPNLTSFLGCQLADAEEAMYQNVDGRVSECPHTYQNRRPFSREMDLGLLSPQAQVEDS

| Compound | inhibition [%] |
| --- | --- |
| CC(=O)Nc1cccc(C#Cc2cncnc2Nc2ccc(OCc3cccc(F)c3)c(Cl)c2)n1 | 2.36 |
| O=C1NC(=O)C(c2ccccc2Cl)=C1Nc1cccc(O)c1 | 3.87 |
| COc1ccc2cc(-c3c(-c4ccncc4)nc(-c4ccc([S+](C)[O-])cc4)n3C)ccc2c1 (stereo not drawn) | 5.59 |
| NS(=O)(=O)c1ccc(N/N=C2\C(=O)Nc3ccc(C(=O)NCCc4c[nH]cn4)cc32)cc1 | 48 |
| CCCN1CCC=C(c2ccc(Nc3nc(Nc4ccccc4C(N)=O)c4cc[nH]c4n3)c(C)c2)C1 | 20.8 |
| CCn1c(-c2nonc2N)nc2cnc(Oc3cccc(NC(=O)c4ccc(OCCN5CCOCC5)cc4)c3)cc21 | -0.53 |
| CC1=C(C(=O)Nc2ccc3[nH]ncc3c2)C(c2ccc3ccccc3c2)CC(=O)N1 (stereo not drawn) | 1.5 |
| COc1cc(C)c(NC(=O)CN(C)C)cc1Nc1nc(Nc2cccc(F)c2C(N)=O)c2cc[nH]c2n1 | 4.71 |
| CN1CCC(C(=O)Nc2n[nH]c3nnc(-c4ccccc4)cc23)CC1 | -2.63 |
| CCN1CCC(CC(=O)Nc2n[nH]c3nc(-c4cccs4)c(Br)cc23)CC1 | 10.7 |
| Nc1nc(-c2ccccn2)c(-c2ccc3ncccc3n2)s1 | 8.59 |
| [O-][S+]1CCN(Cc2ccc(-c3ccc4ncnc(Nc5ccc(OCc6ccccc6)c(F)c5)c4c3)o2)CC1 | 1.92 |
| N#Cc1c(NC(=O)c2cccc3ccccc23)sc2c1CCCC2 | -2.86 |
| COC(=O)Nc1nc2cc(Oc3cccc(NC(=O)Nc4cc(C(F)(F)F)ccc4F)c3)ccc2[nH]1 | 0.94 |
| O=C1NC(=O)C(c2ccc(Cl)cc2)=C1Nc1ccc(Cl)c(C(=O)O)c1 | 2.75 |
| COc1cc2ncn(-c3cc(OCc4ccccc4C(F)(F)F)c(C(N)=O)s3)c2cc1OC | 14.5 |
| Nc1ncnc2occ(-c3ccc(NC(=O)Nc4cccc(C(F)(F)F)c4)cc3)c12 | 34.6 |

| Compound | inhibition [%] |
| --- | --- |
| CNC(=O)c1cncc(/C=C/c2c(Cl)cccc2Cl)c1 | -3.57 |
| COc1ccc(-c2ccncc2)cc1C(N)=O | 3.51 |
| NCc1ccc(-c2nc(-c3ccc(Cl)c(O)c3)c(-c3ccncc3)[nH]2)cc1 | 1.57 |
| Fc1cccc(COc2ccc(Nc3ncnc4cc(-c5ccc[nH]5)sc34)cc2Cl)c1 | 1.35 |
| Cc1ccc(NC(=O)c2ccnc(N3CCCC3)c2)cc1-c1ccc(C(=O)NCC2CC2)cc1 | 1.51 |
| Cc1cc(O)cc(C)c1/C=C/c1cncc(-c2nn[nH]n2)c1 | -0.25 |
| COc1ccccc1Nc1ncc(-c2ccccc2)o1 | 25.5 |
| CS(=O)(=O)CCNCc1ccc(-c2ccc3ncnc(Nc4ccc(OCc5ccccc5)c(Cl)c4)c3c2)o1 | -0.19 |
| CS(=O)(=O)Nc1ccc(N/C=C2\C(=O)Nc3ccccc32)cc1 | 59.1 |
| COc1cc2ncn(-c3cc(O[C@@H](C)c4ccccc4Cl)c(C(N)=O)s3)c2cc1OC | 3.92 |
| COc1cc2ncn(-c3cc(O[C@H](C)c4ccccc4Cl)c(C(N)=O)s3)c2cc1OC | 39.6 |
| NC(=O)c1ccc(-c2nc(-c3ccccn3)c(-c3ccc4c(c3)OCO4)[nH]2)cc1 | 1.63 |
| O=C1Nc2ccc(C(=O)c3ccco3)cc2C1=Cc1cc(Cl)c(O)c(Cl)c1 | 29.9 |
| COC(=O)Nc1nc2cc(Oc3ccc(NC(=O)Nc4cccc(C(=O)O)c4)cc3)ccc2[nH]1 | 4.78 |
| COc1cc(C=NNc2ncnc3c2cnn3-c2ccccc2)ccc1O | 56.8 |
| COc1ccc(COc2ccc(Cc3cnc(N)nc3N)cc2OC)cc1 | -1.91 |
| NS(=O)(=O)c1cccc(-c2ccc3c(NC(=O)C4CC4)n[nH]c3c2)c1 | -1.12 |
